Screening results (PubChem BioAssay)
USP2a inh – qHTS Assay for Inhibitors of Ubiquitin-specific Protease USP2a; Potency, µM (titrated, usually from 38.3 µM), usual class: inhibitors; USP2a enzymatic assay, qHTS inhibition; hit rate 0.1% among 60,000; AID 927, 2007; also: nearly all actives have a fitted effect of over 60% in size
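USP2 core (20 nM final) was preincubated with compound for 30 min at RT in 20 mM Tris-HCl pH 8.0, 2 mM CaCl2, 2 mM beta-mercaptoethanol; Ub-PLA2 (20 nM) plus NBD C6-HPC (20 uM) then added, fluorescence read after 2.5 h.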
ALOX15B inhib – qHTS Assay for Inhibitors of 15-hLO-2 (15-human lipoxygenase 2) | purified 15hLO-2, xylenol orange hydroperoxide absorbance | Potency, µM (highest dose often 57.1 µM), hits mostly inhibitors | hit rate 0.56% among 110,000; also: nearly all actives have a fitted effect of over 60% in size
Target sequence (O15296 whole entry, looked up): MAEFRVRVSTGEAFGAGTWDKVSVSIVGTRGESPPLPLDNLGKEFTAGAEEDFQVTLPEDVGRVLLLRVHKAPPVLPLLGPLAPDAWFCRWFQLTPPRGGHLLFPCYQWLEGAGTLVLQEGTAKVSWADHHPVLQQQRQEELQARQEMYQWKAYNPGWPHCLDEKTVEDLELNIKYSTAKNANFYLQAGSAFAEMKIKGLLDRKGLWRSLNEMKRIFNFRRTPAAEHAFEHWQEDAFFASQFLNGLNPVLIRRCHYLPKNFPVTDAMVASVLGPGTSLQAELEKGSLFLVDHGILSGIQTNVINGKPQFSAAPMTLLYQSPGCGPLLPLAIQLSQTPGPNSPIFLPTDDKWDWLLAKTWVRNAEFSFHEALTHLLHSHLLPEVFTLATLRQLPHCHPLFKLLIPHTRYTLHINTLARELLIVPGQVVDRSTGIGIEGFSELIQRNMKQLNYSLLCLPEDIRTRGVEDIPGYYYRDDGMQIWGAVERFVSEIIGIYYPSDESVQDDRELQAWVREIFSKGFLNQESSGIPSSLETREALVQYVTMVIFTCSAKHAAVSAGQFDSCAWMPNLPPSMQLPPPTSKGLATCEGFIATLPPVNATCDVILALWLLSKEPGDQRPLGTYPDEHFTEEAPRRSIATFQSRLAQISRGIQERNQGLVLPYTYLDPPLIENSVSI
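Enzyme 50 nM, AA 45 uM, 25 mM Hepes pH 7.5 + 0.01% Triton X-100; cpd preinc 15 min RT, rxn 90 min RT; stop/detect with 200 uM XO + 300 uM Fe(II) in 50 mM H2SO4, 30 min; A573/A405.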
15-hLO inh – qHTS Assay for Inhibitors of 15-hLO (15-human lipoxygenase); hit rate 1.4% among 74,000; purified 15hLO-1, xylenol orange hydroperoxide absorbance; Potency, µM (top dose mostly 57.1 µM), most hits filed as inhibitors; Polyunsaturated fatty acid lipoxygenase ALOX15 (Homo sapiens), P16050; also: nearly all actives have a fitted effect of over 55% in size
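40 nM 15hLO-1 + cpd, 15 min RT; start w/ 50 uM AA (final), 6 min RT; stop/detect w/ 200 uM XO + 300 uM Fe(II) in 50 mM H2SO4, 30 min; A573/A405. Buffer 25 mM Hepes pH 7.5, 0.01% Triton X-100. No-enzyme wells as negative control.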
Ub-GFP proteasome – Ubiquitin-GFP Assay | Ubiquitin-GFP reporter cells, proteasome inhibition, GFP fluorescence; response scale: untreated = 0%, 10 µM MG-132 = 100% | Potency, µM (top dose mostly 45.9 µM), usual class: activators | 67,000 tested, under 10 active | AID 526, 2006; active = well fitted activation curve with a large enough effect, not every such curve was filed as active; inconclusive = small, poorly fitted or top-dose-only effect, or another doubt; inactive = no such curve, though single readings can be large or run the other way
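U2OS cells stably expressing ubiquitin(G76V)-GFP, seeded overnight in 0.5% FBS medium, were exposed to compounds (qHTS, 46 uM to 2.9 nM) for 4 hr at 37 °C. GFP-positive cells were counted by laser cytometry (488 ex/515 em), normalized between basal and 10 uM MG-132.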
Casp1 inh – qHTS Assay for Allosteric/Competitive Inhibitors of Caspase-1. Caspase-1 enzyme, Ac-WEHD-AFC fluorogenic rate. hit rate 0.03% among 75,000. Potency, µM (series often up to 57.5 µM), usual class: inhibitors. P29466
Caspase-7 inhib – qHTS Assay for Allosteric/Competitive Inhibitors of Caspase-7; AID 889, 2007; hit rate 0.02% among 75,000; Potency, µM (top dose mostly 57.5 µM), hits mostly inhibitors; P55210; recombinant caspase-7, Ac-DEVD-AFC fluorescence rate; active = well fitted inhibition curve with a large enough effect in the main read-out, with a control signal flat, not every such curve was filed as active; inconclusive = small, poorly fitted or top-dose-only effect, or a change in a side signal
Numbers stand for hits; . = inactive; ? = inconclusive; / = no result shown; [ ] = remark or other dose. This excerpt belongs to a sample that is enriched for hits. Unless noted, calls follow the shape of the dose curve; as a rule, active = well fitted curve in the direction sought with a large enough effect; inconclusive = small, poorly fitted or top-dose-only effect, or another doubt; inactive = no such curve, though single readings can be large; an effect the other way counts as inactive or inconclusive.

SMILES	USP2a inh	ALOX15B inhib	15-hLO inh	Ub-GFP proteasome	Casp1 inh	Caspase-7 inhib
Cn1c(=Nc2ccccc2)sc2ccccc21	/	.	/	/	/	/
Nc1c(C(=O)N2CCCCC2)sc(=S)n1-c1ccccc1	.	.	10µM	.	.	.
Cc1ccc(-c2[nH]nc3c2C(c2ccoc2)C(C#N)=C(N)O3)cc1C (configuration not stated)	.	.	25µM	.	.	.
COc1cc2c(cc1OC)C(=O)N(C)CC2	/	.	.	.	.	.
Nc1c(C(=O)N2CCOCC2)sc(=S)n1-c1ccccc1	.	.	?	.	.	.
Cc1cccc2c1N(CCCOc1ccccc1)C(=O)C2=O	/	.	/	/	/	/
CN(C)CCOC(=O)c1ccc(N)cc1	/	.[11.4 µM]	.[11.4 µM]	.[9.17 µM]	.[11.5 µM]	.[11.5 µM]
Cc1ccc(/C=C/C2=Cc3c(sc(NC(=O)CSc4n[nH]c(N)n4)c3C#N)C(C)(C)C2)o1	?	?	13µM	.	?	?
COc1ccc(N2CCC(CNS(=O)(=O)c3cccc(C(F)(F)F)c3)C2)cc1 (configuration not stated)	.	.[2.29 µM]	0.79µM	.	.	.
O=C(CCN1c2ccccc2Sc2ccccc21)OCc1nnc(-c2ccccc2)o1	.	.	?	.	.	/
Cc1cc(Nc2cccc(F)c2)nc(-c2ccccc2O)n1	.	.	10µM	/	.	.
CCCCNC(=O)c1ccc2nc(-c3ccco3)c(-c3ccco3)nc2c1	/	/	5µM	.	/	?
COCCN1C(=O)c2ccccc2C(C(=O)NCCCN2CCCC2=O)C1c1c[nH]c2ccccc12 (configuration not stated)	.	/	25µM	.	.	.
N[C@H](Cc1c[nH]c2ccccc12)C(=O)O	/	/	.	/	.	.
O=C1C2C3CCCC3=C3CCCC3C2C(=O)N1c1ccc(F)cc1 (configuration not stated)	/	.	3.2µM	.	?	.
O=C1C=C[C@@H](O)[C@H]2[C@@H]3C(=O)N(C4CCCCC4)C(=O)[C@@H]3CC[C@H]12	/	/	.[11.4 µM]	/	.[11.5 µM]	.[11.5 µM]
CN(Cc1cc(C(C)(C)C)cc(Br)c1O)Cc1cc(C(C)(C)C)cc(Br)c1O	/	.[11.4 µM]	.[11.4 µM]	.[9.17 µM]	.[11.5 µM]	.[11.5 µM]
CCN(CC)CCNC(=O)c1ccc(Cc2nc3ccccc3[nH]2)cc1	/	/	.	/	.	.
Brc1ccc(-c2nn3c(-c4ccncc4)nnc3s2)o1	.	.	.	.	.	.
O=C(NC1CCCC1)C(c1ccsc1)N(Cc1ccco1)C(=O)Cc1cccs1 (configuration not stated)	.	.	0.4µM	.	.	.
COc1ccc2c3c(ccc2c1)N[C@H](C(=O)O)CC3	/	.[11.4 µM]	.[11.4 µM]	.[9.17 µM]	.[11.5 µM]	.[11.5 µM]
CC(C)c1ccc(-c2nnn(CCC(=O)O)n2)cc1	?	.	1.6µM	.	.	.
O=C1N/C(=N/Nc2ccccc2)S/C1=C\c1ccccc1	/	3.2µM	/	/	/	/
COc1cc2cc3c4c(cc(OC)c(OC)c4c2cc1OC)CCN3C	/	13µM	.	.	/	?
Cc1nc2ccccc2c2oc(C(=O)N3CCN(C(=O)c4ccco4)CC3)cc12	/	.	.	.	.	.
SMILES	USP2a inh	ALOX15B inhib	15-hLO inh	Ub-GFP proteasome	Casp1 inh	Caspase-7 inhib
Cc1cc(C)c(/C=C2/C(=O)Nc3ccccc32)[nH]1	.	?	?	.	.	.
CC(=O)[C@H]([C@@H](c1ccccc1)N1CCOCC1)N1CCOCC1	/	.[11.4 µM]	.[11.4 µM]	.[9.17 µM]	.[11.5 µM]	.[11.5 µM]
Nc1ccc([N+](=O)[O-])c(N)c1	/	.	.	/	.	.
Cc1ccc2nc(-c3ccc(N)cc3)sc2c1S(=O)(=O)O	/	.	.	/	/	?
c1ccc2c(c1)CCN(c1nc3ccccc3n3cnnc13)C2	/	.	.	.	.	20µM
Cc1ccc2c(c1)c1c3n2CCN[C@H]3CCC1	.	.	.	.	.	.
C=C(CC(=O)O)C(=O)O (tested in a mixture with another compound)	/	.[11.4 µM]	?	.[9.17 µM]	.[11.5 µM]	.[11.5 µM]
COc1cccc(N2C(=O)CC(Nc3ccc(N4CCOCC4)cc3)C2=O)c1 (configuration not stated)	/	13µM	13µM	/	.	.
COC(=O)c1ccc(CC(=O)c2c(C)cc(O)cc2O)o1	.	.	25µM	.	.	.
